CYP2C9 activ: CYP2C9 (human) activation; activation factor at 5 µM; recombinant CYP2C9, luciferin-H conversion, luminescence; active compounds read high; factor 1 = untreated enzyme, 0 = blocked; 1.4% of 96,000 active; P11712; AID 1024;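 active = activation factor of 2 or more for CYP2C9 at a 5 µM dose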
Target sequence (P11712 whole entry, looked up): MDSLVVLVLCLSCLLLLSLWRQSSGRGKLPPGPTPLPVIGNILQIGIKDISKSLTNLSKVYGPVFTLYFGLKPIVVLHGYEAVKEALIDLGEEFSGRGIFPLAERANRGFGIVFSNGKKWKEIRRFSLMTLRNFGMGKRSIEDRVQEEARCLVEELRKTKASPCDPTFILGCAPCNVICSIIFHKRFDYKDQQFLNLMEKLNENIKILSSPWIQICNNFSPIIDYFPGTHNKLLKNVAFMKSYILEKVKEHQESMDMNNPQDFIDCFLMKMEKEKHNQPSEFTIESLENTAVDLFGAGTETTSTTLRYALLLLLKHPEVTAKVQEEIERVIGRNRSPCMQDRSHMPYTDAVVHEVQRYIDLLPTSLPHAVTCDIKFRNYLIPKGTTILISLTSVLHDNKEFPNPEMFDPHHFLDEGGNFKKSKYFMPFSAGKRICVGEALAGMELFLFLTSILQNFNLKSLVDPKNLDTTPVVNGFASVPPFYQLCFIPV
CYP2C9 inh: inhibitors of human CYP2C9; P11712; CYP2C9 Supersomes, luciferin-H conversion, luminescence; inhibition, % at 5 µM; 20% of 96,000 active; AID 777;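 active = blocking of liver enzyme CYP2C9 beyond about 50% at 5 µM, limit read from the data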
Measles CPE: protection of cells from measles virus | 1.5% of 140,000 active | protection (pct of control), % at 4 µM | AID 841 | Measles virus-infected cells, CPE protection, absorbance; in the data active = protection mostly above about 24%, no sharp cut-off; inactive = mostly below about 26%
CYP2C19 inh: inhibitors of human CYP2C19. CYP2C19 Supersomes, luciferin-H EGE luminescence, 30 min. inhibition, % at 5 µM. 21% of 96,000 active;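 active = CYP2C19 inhibition above a set limit at 5 µM in the primary screen, cut at about 50% in these data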
CYP2C19 activ: cytochrome P450 2C19 (human) activation. recombinant CYP2C19, luciferin-H EGE luminescence; active compounds read high; 0 = fully inhibited enzyme, 1 = untreated enzyme. activation factor at 5 µM. 96,000 tested, under 10 active. AID 1025;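 active = activation factor of at least 2 at 5 µM in the primary screen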
Of the large screens only hits and unclear results are named; the others gave an inactive call. In the library only some 22% were active in any assay of this set; here they are far more common.

COc1ccc(C(c2nnnn2CCc2ccccc2)N2CCN(C3CCCC3)CC2)cc1 (stereo unspecified)	none
OC1CCCN(Cc2ccccc2)C1 (stereo unspecified)	none
Cc1cc(C(=O)CCC(=O)N2CCN(S(=O)(=O)c3cccs3)CC2)c(C)s1	none
CCOC(=O)C(NS(=O)(=O)c1ccc(Br)cc1)C(C)C (stereo unspecified)	CYP2C19 inh 89
CC1=C(C(=O)N2CCOCC2)C(c2cccc3ccccc23)NC(=S)N1 (stereo unspecified)	none (no result: CYP2C9 activ, CYP2C9 inh, CYP2C19 inh, CYP2C19 activ)
CCOC(=O)c1cc2c(C)n(-c3ccc(N(C)C)cc3)c(C)c2cc(C(=O)OCC)c1=O	CYP2C19 inh 50
Nc1nc2c(c3c1c(=O)oc1ccccc13)CCCCC2	none
COCCOC(=O)c1[nH]c2c(c1C)C(=O)CC(c1ccco1)C2 (stereo unspecified)	CYP2C9 inh 72
Fc1ccc(COc2ccc(/C=N/n3cnnc3)cc2)cc1	CYP2C9 inh 92, CYP2C19 inh 92
COC(=O)c1c(NC(=O)C2CC2)sc2c1CCCC2	none
Cc1onc(-c2ccccc2)c1C(=O)NCc1ccccn1	none
O=C1C=C(c2ccccc2)CC(/C=C/c2ccccc2)C1 (stereo unspecified)	none (no result: CYP2C9 activ, CYP2C9 inh, CYP2C19 inh, CYP2C19 activ)
COc1ccc(CN(C#N)c2nc(SC)nc(N(C)C)n2)cc1	CYP2C19 inh 88.9
CC1CCN(S(=O)(=O)c2cc(Cl)ccc2Br)CC1	CYP2C9 activ 3.1, CYP2C19 inh 98
O=C(COC(=O)c1cc(-c2cccs2)nc2ccccc12)NCc1ccco1	CYP2C9 inh 90, CYP2C19 inh 54
CC(NC(=O)c1cc2c(s1)CCCC2)C(C)(C)C (stereo unspecified)	none
CCOc1ccc(CN2CCN(C(=O)c3ccccc3)CC2)cc1	none
O=C(Nc1ccn(Cc2ccccc2)n1)c1cccc(Cn2cc([N+](=O)[O-])cn2)c1	none (no result: CYP2C9 activ, CYP2C9 inh, CYP2C19 inh, CYP2C19 activ)
COc1ccccc1NC(=O)COC(=O)CNC(=O)c1ccc(OC)c(OC)c1	none
O=c1cc(-c2ccncc2)oc2ccccc12	CYP2C19 inh 85.6
CCOC(=O)c1ccccc1NS(=O)(=O)c1ccccc1F	CYP2C9 activ 2.9, Measles CPE 33, CYP2C19 inh 89
O=C(c1cccc(F)c1)N1CCN(C(=O)c2cc3ncc(Br)cn3n2)CC1	none
COc1cc(OC)cc(-c2nnc(SCC(=O)N(C(C)C)C(C)C)o2)c1	CYP2C9 activ 2.3, CYP2C19 inh 72
C#CCNc1c(C)c(C)nc2ncnn12	none
CCOC(=O)N1CCN(C(=O)CSCC(=O)Nc2nc(-c3ccc4c(c3)OCO4)cs2)CC1	CYP2C9 inh 73.1
CC(C)(C)C1CCC(=O)C(C2(O)C(=O)Nc3ccccc32)C1 (stereo unspecified)	none
CCOc1cccc(C2C(C(=O)c3ccc(C)o3)=C(O)C(=O)N2Cc2ccncc2)c1 (stereo unspecified)	none
Cc1c(NC(=O)CCN2C(=O)c3ccccc3C2=O)c(=O)n(-c2ccccc2)n1C	none
Cc1ccc(/C(O)=C2/C(=O)C(=O)N(Cc3ccco3)C2c2cccs2)cc1 (stereo unspecified)	none
CNC(=S)N/N=C(\C)c1ccc(-n2ccnc2)cc1	CYP2C9 inh 100.3, CYP2C19 inh 99.2
CCC(=O)Nc1nnc(Sc2ccc(N(C)C)cc2)s1	CYP2C19 inh 96
O=C(CN1C(=O)CC(c2ccccc2)=Nc2ccccc21)NCc1ccccc1	none (no result: CYP2C9 activ, CYP2C9 inh, CYP2C19 inh, CYP2C19 activ)
Cc1cc(NC(=O)c2c(F)c(F)c(F)c(F)c2F)no1	none
O=C(Nc1sc2c(c1C(=O)O)CCCCC2)c1ccco1	CYP2C9 inh 51
O=C(NCc1cccc(Cl)c1)c1ccco1	CYP2C19 inh 57
COc1cc(NC(=O)C2CCCN2C(=O)C2CCC(C)CC2)cc(OC)c1OC (stereo unspecified)	none
O=C(CSc1cc(Cl)ccc1Cl)NCC1CCCO1 (stereo unspecified)	CYP2C9 activ 3.2, CYP2C19 inh 74
Oc1ccc2c(c1)C1CCCC1(N1CCOCC1)O2 (stereo unspecified)	none
CCCCNC(=O)CSc1nc2ccsc2c(=O)n1C1CCN(C(=O)OCC)CC1	CYP2C9 inh 56
O=C(c1ccc2nccnc2c1)N1CCN(Cc2ccc3c(c2)OCO3)CC1	none
CCOC(=O)c1ccc(OCc2nc(-c3cccs3)no2)cc1	CYP2C9 inh 67
O=C(N/N=C/C1CC=CCC1)c1ccc(O)cc1O (stereo unspecified)	none (no result: CYP2C9 activ, CYP2C9 inh, CYP2C19 inh, CYP2C19 activ)
CC1(C)CC(=O)C2=C(C1)OC(c1cccs1)C(C#N)=C2N (stereo unspecified)	CYP2C9 inh 68, CYP2C19 inh 83
Cc1cc(S(=O)(=O)N(Cc2ccc(F)cc2)CC2CCCO2)ccc1-n1cnnn1 (stereo unspecified)	CYP2C19 inh 56
OC(CN1CCN(Cc2ccccc2)CC1)c1ccc(F)cc1 (stereo unspecified)	none (no result: CYP2C9 activ, CYP2C9 inh, CYP2C19 inh, CYP2C19 activ)
Cn1c(=O)c(NCCc2ccccc2)c2c3c(cccc31)C(=O)c1ccccc1-2	CYP2C9 inh 97.5, CYP2C19 inh 78.5
CCOC(=O)c1cnc(-c2cccc(OC)c2)[nH]c1=O	none
CCOc1ccc(-c2noc(CCC(=O)NC)n2)cc1OCC	none
O=C(CS(=O)(=O)c1c[nH]c2ccccc12)N1CCCCC1	CYP2C19 inh 64
COc1ccc(OCC(O)CNC(=O)c2ccccc2C(=O)O)cc1 (stereo unspecified)	none (no result: CYP2C9 activ, CYP2C9 inh, CYP2C19 inh, CYP2C19 activ)
O=C(C1CCC1)N1CCN(Cc2ccccc2)CC1	CYP2C19 inh 93
Cc1occc1-c1nc(-c2ccccn2)no1	CYP2C19 inh 76
O=C(NCCc1ccncc1)Nc1ccccc1Cl	CYP2C9 inh 82, CYP2C19 inh 89
Cc1c(C(=O)NCCCN2CCOCC2)sc2ncnc(N3CCN(c4ccccc4)CC3)c12	CYP2C9 inh 91, CYP2C19 inh 50
CCOC(=O)C(=O)Nc1cc([N+](=O)[O-])ccc1C	none (no result: CYP2C9 activ, CYP2C9 inh, CYP2C19 inh, CYP2C19 activ)
CN(C(=O)CSc1nnc(Cc2ccccc2F)n1N)C1CCS(=O)(=O)C1 (stereo unspecified)	none
COc1cccc(NC(=O)CSc2nccn2-c2cccc(OC)c2)c1	CYP2C19 inh 61
COc1ccccc1CNC(=O)COc1ccccc1OC	CYP2C9 activ 3.4, CYP2C19 inh 97
O=C(NNc1cccc(Cl)n1)Nc1cccc(Cl)c1	CYP2C19 inh 72
Cc1ccc(-n2ncc3c(NCc4ccc5c(c4)OCO5)ncnc32)c(C)c1	none (no result: CYP2C9 activ, CYP2C9 inh, CYP2C19 inh, CYP2C19 activ)
COCCNC(=O)COC(=O)CSCc1nc2ccccc2s1	none
O=C(COc1ccc(Cl)cc1)Nc1ccc(C(=O)NCc2cccnc2)cc1	none
CCOc1cccc(OCCCCn2ccnc2)c1	CYP2C9 inh 89, CYP2C19 inh 99
O=C(COc1ccc(Br)cc1)N/N=C1\SCC(=O)N1c1ccc(F)cc1	none (no result: CYP2C9 activ, CYP2C9 inh, CYP2C19 inh, CYP2C19 activ)
CS(=O)(=O)N1CCN(c2ccccc2NC(=O)c2ccc(-c3ccc(Br)cc3)o2)CC1	CYP2C9 inh 71, CYP2C19 inh 56
CC(=O)c1cn(CCC(C)C)c(=O)[nH]c1=O	none (no result: CYP2C9 activ, CYP2C9 inh, CYP2C19 inh, CYP2C19 activ)
CC(CC(=O)c1cccs1)CC(=O)c1cccs1	CYP2C9 inh 93, CYP2C19 inh 100

Source: PubChem BioAssay (several laboratories)
